These results are taken from PubChem BioAssay (NCATS).

Several values for one entry are separate records, joined by “and”; a condition that tells them apart may be missing. Equal values may be shown once. Results filed as inconclusive are left out. Activity calls are given as the source filed them. Unless noted, the call rests on the fitted dose curve; in most records, active means well fitted cell-killing curve with a large enough effect; inconclusive means small, poorly fitted or top-dose-only effect; inactive means flat fitted curve, though single readings scatter.

Test [1] is described as follows: Cell Viability - LYMP2-006 (AID 978). Further: series mostly up to about 92 µM; on the % scale 0 is the no-effect control and ±100 the full control effect; nearly all actives have a fitted effect of over 60% in size. The gist of the method:
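Human lymphoblastoid cells, 2500 per well, were preincubated 5 hr at 37 C, then exposed to compounds for 24 hr at 37 C in complete medium. Viability was read as intracellular ATP by CellTiter-Glo luminescence; AC50 from Hill-equation fits of qHTS concentration-response data.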

Test [2] can be described thus: Cell Viability - LYMP2-007 (AID 979).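 Further: cells exposed to compound for 24 h before reading; 0% = DMSO only and the negative end = 92 µM tetraoctylammonium bromide; nearly all actives have a fitted effect of over 60% in size.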 The gist of the method:
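Acute toxicity is scored as a concentration-dependent fall in intracellular ATP in human lymphoblastoid cells treated 24 hr at 37 C, measured by luciferase luminescence; Hill-equation modelling yields AC50.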

Test [3] in a line: Cell Viability - LYMP2-008 (AID 980). Further: on the % scale 0 is the no-effect control and ±100 the full control effect; nearly all actives have a fitted effect of over 60% in size. The method in brief:
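Acute cytotoxicity is scored as concentration-dependent loss of cellular ATP in a human lymphoblastoid line after 24 hr treatment at 37 C. ATP is quantified by luciferase luminescence.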

A short description of test [4]: Cell Viability - LYMP2-010 (AID 981). Further: on the % scale 0 is the no-effect control and ±100 the full control effect; nearly all actives have a fitted effect of over 55% in size. The gist of the method: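 Acute toxicity is scored as a concentration-dependent loss of cellular ATP in human lymphoblastoid cells after 24 hr compound exposure in complete medium. Tetraoctylammonium bromide is the positive control.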
The nature of test [5]: Cell Viability - LYMP2-012 (AID 982).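 Further: cellular ATP by luciferase luminescence where a drop means cytotoxicity; cells exposed to compound for one day before reading; 0% = DMSO only and full loss = 92 µM tetraoctylammonium bromide; nearly all actives have a fitted effect of over 55% in size.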
Test [6] can be described thus: Cell Viability - LYMP2-014 (AID 983).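 Further: series mostly up to about 92 µM; plate controls were DMSO only for no effect and 92 µM tetraoctylammonium bromide for full effect; nearly all actives have a fitted effect of over 50% in size.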 The gist of the method:
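Decrease in intracellular ATP after 24 hr treatment at 37 C, measured by luciferase luminescence, indicated cytotoxicity. Concentration-response data were fitted with the standard Hill equation to give AC50.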

The nature of test [7]: Cell Viability - LYMP2-016 (AID 984). Further: on the % scale 0 is the no-effect control and ±100 the full control effect; nearly all actives have a fitted effect of over 55% in size. The gist of the method: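 Human lymphoblastoid cells (LYMP2-016), 2500/well in complete medium, preincubated 5 hr at 37 C, then compound-treated 24 hr at 37 C. Intracellular ATP read by CellTiter-Glo luminescence after 30 min at room temperature; AC50 from Hill-equation concentration-response fits.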
Test [8] is described as follows: Cell Viability - LYMP2-018 (AID 985).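 Further: compound exposure lasted 24 hr at 37 °C; plate controls were DMSO only for no effect and tetraoctylammonium bromide at 92 µM for full effect; nearly all actives have a fitted effect of over 50% in size.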 The gist of the method:
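Acute cytotoxicity is scored as a concentration-dependent drop in intracellular ATP after 24 hr exposure of the lymphoblastoid line in complete culture medium, measured by luciferase luminescence. Potency is expressed as AC50 from Hill modelling.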

Test [9] is described as follows: Cell Viability - LYMP2-020 (AID 986).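 Further: series mostly up to about 92 µM; plate controls were DMSO only for no effect and tetraoctylammonium bromide at 92 µM for full effect; nearly all actives have a fitted effect of over 55% in size.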 The method in brief:
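Acute cytotoxicity in a human lymphoblastoid line is scored as a concentration-dependent fall in cellular ATP after 24 hr at 37 C in complete medium. The positive control is tetraoctylammonium bromide, and potency is given as Hill-fit AC50.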

The nature of test [10]: Cell Viability - LYMP2-022 (AID 987). The method in brief:
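Acute toxicity in a human lymphoblastoid line is scored as decreased intracellular ATP after 24 hr compound treatment at 37 C. ATP is measured by CellTiter-Glo luminescence; curves are fitted with the Hill equation to give AC50.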

Test [11] is described as follows: Cell Viability - LYMP2-024 (AID 988).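 Further: plate controls were DMSO only for no effect and 92 µM tetraoctylammonium bromide for full effect; nearly all actives have a fitted effect of over 60% in size.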 The method in brief: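 Acute toxicity is measured as concentration-dependent loss of intracellular ATP in a human lymphoblastoid line treated 24 hours at 37 C. Luciferase luminescence quantifies ATP; AC50 values come from standard Hill-equation modelling.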
Test [12] can be described thus: Cell Viability - LYMP2-026 (AID 989). Further: on the % scale 0 is the no-effect control and ±100 the full control effect; nearly all actives have a fitted effect of over 50% in size. The method in brief:
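Concentration-dependent loss of intracellular ATP in human lymphoblastoid cells after 24 hr at 37 C, quantified by luciferase luminescence. AC50 derived from standard Hill equation.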

Test [13] in a line: Cell Viability - LYMP1-002 - Assay at 24 hr (AID 993). Further: on the % scale 0 is the no-effect control and ±100 the full control effect. The gist of the method:
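qHTS, LYMP1-002 lymphoblastoid, 24 h cpd, 37 C, CellTiter-Glo ATP luminescence; AC50 via Hill eq.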

Test [14] is described as follows: Cell Viability - LYMP1-002 - Assay at 40 hr (AID 994). The method in brief: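 Viability in the human lymphoblastoid line was measured as intracellular ATP via CellTiter-Glo after 40 hr compound exposure. Tetraoctylammonium bromide served as positive control.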
Test [15] in a line: qHTS Assay for Identification of Small Molecule Inducers of Hypoxia Response (AID 2120; active means well fitted curve in the direction sought with a large enough effect in the signal ratio, with a control signal flat, not every such curve was filed as active; the % refers to the signal ratio; further: 0% is about no effect). The method in brief: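 Induction of beta-lactamase reporter activity was measured in CellSensor HRE-bla ME-180 cells after 17 h compound treatment at 37 degrees C, using CCF4 substrate and the 460nm/530nm emission ratio to derive AC50 values.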
On the technique in general: In qHTS, concentration-response curves come from the screen itself.

The target of test [16] is Glucocorticoid receptor (Homo sapiens) (UniProt P04150). Briefly: qHTS assay for small molecule agonists of glucocorticoid receptor signaling (AID 588532; active means well fitted curve in the direction sought with a large enough effect in the signal ratio, with a control signal flat; the % refers to the signal ratio;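 further: 100% = dexamethasone at 0.1 µM and 0% = DMSO only wells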). The conditions noted are these: HeLa MMTV-bla, beta-lactamase ratio, agonist, 18 h; stronger effect = higher value; percent of dexamethasone control, DMSO zero. The method in brief: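 Titration series, up to 92 uM, applied to GRE-bla HeLa cells for 18 h at 37 C. Detection by CCF4 FRET substrate after 2 h at RT.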
Glucocorticoid receptor (Homo sapiens), sequence (P04150 whole entry, looked up): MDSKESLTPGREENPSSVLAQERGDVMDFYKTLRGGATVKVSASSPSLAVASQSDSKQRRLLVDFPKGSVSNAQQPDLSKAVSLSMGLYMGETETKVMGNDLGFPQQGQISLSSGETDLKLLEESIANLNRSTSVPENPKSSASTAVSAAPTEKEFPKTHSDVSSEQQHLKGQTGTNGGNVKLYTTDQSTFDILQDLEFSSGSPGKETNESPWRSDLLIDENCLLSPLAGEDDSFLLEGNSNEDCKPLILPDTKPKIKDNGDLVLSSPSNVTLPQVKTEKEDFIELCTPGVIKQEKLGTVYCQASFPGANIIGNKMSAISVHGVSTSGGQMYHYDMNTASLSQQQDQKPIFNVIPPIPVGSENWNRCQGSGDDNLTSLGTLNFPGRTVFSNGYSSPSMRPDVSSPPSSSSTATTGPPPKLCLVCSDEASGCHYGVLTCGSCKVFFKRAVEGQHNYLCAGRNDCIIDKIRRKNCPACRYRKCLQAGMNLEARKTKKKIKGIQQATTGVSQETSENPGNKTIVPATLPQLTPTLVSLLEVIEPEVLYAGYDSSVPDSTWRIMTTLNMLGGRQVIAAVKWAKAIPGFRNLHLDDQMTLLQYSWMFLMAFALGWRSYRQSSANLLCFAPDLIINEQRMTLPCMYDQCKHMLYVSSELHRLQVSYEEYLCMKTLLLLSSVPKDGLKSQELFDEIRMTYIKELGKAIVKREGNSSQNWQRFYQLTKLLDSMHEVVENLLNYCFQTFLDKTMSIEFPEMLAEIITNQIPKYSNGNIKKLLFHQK

Test [17] has the same target. Kind of test: qHTS assay for small molecule antagonists of glucocorticoid receptor signaling (AID 588533; active means well fitted inhibition curve with a large enough effect in the signal ratio, with a control signal flat, not every such curve was filed as active; the % refers to the signal ratio;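 further: cells stimulated with 2 nM dexamethasone as agonist; on the % scale 0 is the no-effect control and ±100 the full control effect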). The gist of the method:
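Antagonist-mode qHTS: compound titrations added to GRE-bla HeLa cells, then dexamethasone 2 nM final; 18 h, 37 C. CCF4 FRET fluorescence normalized to dexamethasone and DMSO; IC50 from Hill fit.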

The target of test [18] is Peroxisome proliferator-activated receptor delta (Homo sapiens) (UniProt Q03181). Kind of test: qHTS assay for small molecule agonists of peroxisome proliferator-activated receptor delta signaling (AID 588534; calls by dose curve;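 further: 0% = DMSO basal wells and 100% = positive control agonist at 10 µM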). The gist of the method:
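Reporter cells were plated and held 5 hrs at 37 C before compounds were added. After 18 hrs at 37 C, CCF4 dye was loaded for 2 hrs at RT and fluorescence measured.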

Test [19] in a line: qHTS assay for small molecule antagonists of peroxisome proliferator-activated receptor delta signaling (AID 588535; active means well fitted inhibition curve with a large enough effect in the signal ratio, with a control signal flat, not every such curve was filed as active; the % refers to the signal ratio;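 on max response: cells co-treated with a PPAR-delta agonist as stimulator during compound exposure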). The settings on record: HEK293T PPARd-UAS-bla, beta-lactamase FRET ratio, 18 h; 460 nm channel. The method in brief: (§1)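 GeneBLAzer PPAR-delta-UAS-bla HEK293T cells in medium with 2% charcoal/dextran FBS were preincubated 5 hrs at 37 C, then given compounds, incubated 18 hrs at 37 C, and read by CCF4 beta-lactamase fluorescence; IC50 from Hill fits.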

Test [20] addresses Peroxisome proliferator-activated receptor delta (Homo sapiens) (UniProt Q03181). The test is described as above. The gist of the method: as §1
Test [21] concerns the target Peroxisome proliferator-activated receptor gamma (Homo sapiens) (UniProt P37231). Kind of test: qHTS assay for small molecule agonists of peroxisome proliferator-activated receptor gamma signaling (AID 588536; active means well fitted curve in the direction sought with a large enough effect in the signal ratio, with a control signal flat, not every such curve was filed as active; the % refers to the signal ratio;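 further: 0% = DMSO basal wells and 100% = rosiglitazone at 2 µM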). The method in brief:
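Ratiometric blue/green fluorescence (405 nm excitation; 460 and 530 nm emission) from CCF4-loaded HEK293 reporter cells serves as signal. Exposure to test compounds lasts 16 h at 37 C in medium containing 1% charcoal/dextran-treated serum.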

In test [22] the target is Vitamin D3 receptor (Homo sapiens) (UniProt P11473). Briefly: qHTS assay for small molecule antagonists of vitamin D receptor signaling (AID 588541; calls by dose curve;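 further: receptor activated by calcitriol during compound treatment; series mostly up to about 77 µM; on the % scale 0 is the no-effect control and ±100 the full control effect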). The method in brief: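 VDR-UAS-bla HEK293T cells (2000/well, 2% charcoal-stripped FBS) were treated with titrated compounds plus 1-alpha,25-dihydroxyvitamin D3 (50 nM or 3 nM final) for 16 h at 37 C. CCF4 beta-lactamase fluorescence was read; Hill fits gave IC50.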
Vitamin D3 receptor (Homo sapiens), sequence (P11473 whole entry, looked up): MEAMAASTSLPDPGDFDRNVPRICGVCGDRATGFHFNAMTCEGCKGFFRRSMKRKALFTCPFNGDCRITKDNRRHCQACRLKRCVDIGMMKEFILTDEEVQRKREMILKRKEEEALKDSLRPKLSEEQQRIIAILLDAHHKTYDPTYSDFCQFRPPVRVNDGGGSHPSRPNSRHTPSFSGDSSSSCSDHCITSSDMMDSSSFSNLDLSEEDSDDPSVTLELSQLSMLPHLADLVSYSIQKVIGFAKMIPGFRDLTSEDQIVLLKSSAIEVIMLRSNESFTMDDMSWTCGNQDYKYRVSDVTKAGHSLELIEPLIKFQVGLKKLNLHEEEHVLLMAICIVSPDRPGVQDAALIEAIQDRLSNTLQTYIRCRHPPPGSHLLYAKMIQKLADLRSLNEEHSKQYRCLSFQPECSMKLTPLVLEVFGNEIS

Test [23] has the same target. Briefly: qHTS assay for small molecule agonists of vitamin D receptor signaling (AID 588543; calls by dose curve;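 further: 0% = DMSO basal and 100% = reference agonist control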). The gist of the method:
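GeneBLAzer VDR-UAS-bla HEK293T cells in 2% charcoal-stripped FBS medium were dosed with compound titrations for 16 h at 37 °C; CCF4 β-lactamase readout (405 nm ex, 460/530 nm em). EC50 and efficacy from Hill fits, normalized to 50 nM calcitriol (100%) and DMSO (0%).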

Peroxisome proliferator-activated receptor delta (Homo sapiens), sequence (Q03181 whole entry, looked up): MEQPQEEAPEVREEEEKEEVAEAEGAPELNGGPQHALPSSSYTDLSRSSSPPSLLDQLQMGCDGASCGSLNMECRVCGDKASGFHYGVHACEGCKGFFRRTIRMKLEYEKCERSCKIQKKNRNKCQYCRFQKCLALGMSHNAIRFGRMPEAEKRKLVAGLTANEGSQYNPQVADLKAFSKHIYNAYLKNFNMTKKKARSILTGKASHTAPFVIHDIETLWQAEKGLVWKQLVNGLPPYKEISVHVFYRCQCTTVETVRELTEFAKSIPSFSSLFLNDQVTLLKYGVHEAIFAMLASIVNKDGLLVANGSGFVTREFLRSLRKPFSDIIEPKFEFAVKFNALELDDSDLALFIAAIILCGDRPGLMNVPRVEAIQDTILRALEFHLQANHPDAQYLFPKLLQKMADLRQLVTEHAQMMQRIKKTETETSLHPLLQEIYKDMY
Peroxisome proliferator-activated receptor gamma (Homo sapiens), sequence (P37231 whole entry, looked up): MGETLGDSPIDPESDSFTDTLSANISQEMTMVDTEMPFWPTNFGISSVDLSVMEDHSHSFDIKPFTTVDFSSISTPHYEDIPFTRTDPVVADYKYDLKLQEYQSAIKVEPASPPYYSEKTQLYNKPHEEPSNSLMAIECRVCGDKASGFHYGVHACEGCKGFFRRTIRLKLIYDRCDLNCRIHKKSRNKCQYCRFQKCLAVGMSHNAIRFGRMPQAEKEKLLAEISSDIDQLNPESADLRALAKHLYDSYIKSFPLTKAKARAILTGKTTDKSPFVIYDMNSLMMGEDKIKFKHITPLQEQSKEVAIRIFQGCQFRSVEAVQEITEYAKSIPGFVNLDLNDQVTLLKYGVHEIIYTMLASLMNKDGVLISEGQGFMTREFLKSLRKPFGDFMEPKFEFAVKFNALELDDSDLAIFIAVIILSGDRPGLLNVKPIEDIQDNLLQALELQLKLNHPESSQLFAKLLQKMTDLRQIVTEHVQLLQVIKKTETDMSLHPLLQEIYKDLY

Turning to `Clc1cc(Cl)c(-c2cc(Cl)c(Cl)cc2Cl)cc1Cl`, the Potency entry in test [1], in [2], in test [3], in test [4], in test [5] and in test [6] was “inactive” throughout. In addition, the Potency result in [7], in test [8], in [9], in test [10], in test [11] and in test [12] was “inactive” each time. Further, the Potency result in test [13], in [14], in test [17] and in test [20] was “inactive” each time. For the same molecule, the molecule was called inactive in [15], in test [18], in test [21], in test [22] and in test [23]. Also, the activation in test [16] is 0.333% (inactive) and 5.15% (inactive). Also, the max response in test [19] is 34.2% and 61.4%.
